# High-throughput results: PubChem, National Center for Advancing Translational Sciences (NCATS)
# GLS inh: qHTS for Inhibitors of Glutaminase (GLS) | Glutaminase kidney isoform, mitochondrial (Homo sapiens), O94925 | GLS enzymatic activity, qHTS titration | Potency, µM (top dose mostly 45.5 µM), for inactives: at the highest dose activity change, negative = inhibition, actives largely listed as inhibitors | 0.21% of 410,000 active | AID 624170, 2012; further: on the % scale 0 is the no-effect control and ±100 the full control effect
#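 Enzyme dispensed in phosphate buffer (45 mM, pH 8.2, 0.02% Tween-20), compounds pinned in, then 1 mM L-glutamine solution and the glutamate oxidase–HRP–Amplex Red mix added; fluorescence read immediately and again after 30 min at room temperature.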
# G9a inh: qHTS Assay for Inhibitors of Histone Lysine Methyltransferase G9a | Histone-lysine N-methyltransferase EHMT2 (Homo sapiens), Q96KQ7 | G9a H3K9 monomethylation, AlphaScreen, 2 h | Potency, µM (top dose mostly 102 µM), for inactives: top-dose activity, negative = inhibition, most hits filed as inhibitors | 8.8% of 350,000 active; further: on the % scale 0 is the no-effect control and ±100 the full control effect; nearly all actives have a fitted effect of over 75% in size
#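 AlphaScreen detection with an anti-monomethyl H3K9 antibody quantified product after a 2 h room-temperature reaction containing 500 nM biotinylated H3K9 peptide, 20 µM SAM and 20 nM enzyme, which had been preincubated 15 min with compound.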
# JMJD2A Tudor: qHTS Assay for Inhibitors of JMJD2A-Tudor Domain | Potency, µM (series often up to 114 µM), for inactives: at the highest dose activity change, negative = inhibition, hits mostly inhibitors | 4.4% of 390,000 active | Lysine-specific demethylase 4A (Homo sapiens), O75164 | AlphaScreen JMJD2A-Tudor / H3K4me3 peptide binding | AID 504339, 2011; further: on the % scale 0 is the no-effect control and ±100 the full control effect; nearly all actives have a fitted effect of over 50% in size
# HP1b chromo inh: HTS for Inhibitors of HP1-beta Chromodomain Interactions with Methylated Histone Tails. 0.56% of 390,000 active. Chromobox protein homolog 1 (Homo sapiens), P83916. AID 540317, 2011. AlphaScreen HP1-beta / biotin-H3K9me3 peptide binding. Potency, µM (top dose mostly 114 µM), inactives show at the highest dose activity change, negative = inhibition, actives largely listed as inhibitors; further: nearly all actives have a fitted effect of over 70% in size
#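 HP1-beta protein (50 nM final) preincubated 30 min at room temperature with biotinylated H3(1-18)K9me3 peptide (50 nM) in PBS pH 7.4, 0.01% Tween-20, then compound added for 30 min. AlphaScreen streptavidin donor/nickel chelate acceptor beads (10 ug/mL final), 30 min dark, luminescence read.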
# BAZ2B block: qHTS Assay for Inhibitors of BAZ2B; AlphaScreen BAZ2B-H3K14Ac peptide displacement; Bromodomain adjacent to zinc finger domain protein 2B (Homo sapiens), Q9UIF8; Potency, µM (titrated, usually from 114 µM), for the others: top-dose activity change, negative = inhibition, hits mostly inhibitors; 4.4% of 360,000 active; AID 504333, 2011; further: on the % scale 0 is the no-effect control and ±100 the full control effect; nearly all actives have a fitted effect of over 60% in size
#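 Inhibition is scored as reduced AlphaScreen emission. The BAZ2B/b-H3(5-23)K14Ac complex (50 nM each) in PBS pH 7.4, 0.01% Tween-20 meets compound (up to 110 uM) for 30 min at RT before bead addition.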
# Active calls of the source: *; u = inconclusive; x = no result shown; [ ] = remark or other dose. Only some compounds are listed: those with a hit (about 10% of all), similar ones and a draw of the others. The call rests on the fitted dose curve; in most records, active means well fitted curve in the direction sought with a large enough effect; inconclusive means small, poorly fitted or top-dose-only effect, or another doubt; inactive means no such curve, though single readings can be large; an effect the other way counts as inactive or inconclusive. Potency means the concentration at half of the fitted maximal effect.
SMILES,GLS inh,G9a inh,JMJD2A Tudor,HP1b chromo inh,BAZ2B block
O=C(NC(=O)N1CCCC1)c1csnn1,6.5%,56.2µM*,-5.9%,4.5%,0.5%
COc1ccc(/C=N/N2C(=O)CN(C(=O)c3ccccc3)C2c2ccc(OC)cc2)cc1 (stereo not given),-2.5%,-37.5%,-9.1%,26.0%,-19.7%
COc1ccc(OCC(=O)NC(=S)N2CCCc3ccccc32)cc1,2.1%,u,56.2µM*,-26.3%,50.1µM*
CN(C)c1ccc2c(c1)C(=NO)c1ccccc1-2,15.0%,x,39.8µM*,44.7µM*,x
COc1ccc(C2CC(O)(C(C)(C)O)NO2)cc1 (stereo not given),-0.4%,u,-21.5%,26.8%,16.7%
CCOc1ccc(CC2NCCc3cc(OCC)c(OCC)cc32)cc1OCC (stereo not given),-21.6%,u,-18.7%,27.3%,-15.0%
CN1CCO/C1=C(\C(Cl)=C(Cl)Cl)[N+](=O)[O-],-1.0%,20µM*,56.2µM*,23.2%,50.1µM*
CN1CCN(S(=O)(=O)c2ccc(NC(=S)NC(=O)C(C)(C)C)cc2)CC1,1.4%,56.2µM*,-12.8%[11.4 µM],23.9%,-20.9%
Cc1cc(-c2n[nH]c(=S)n2/N=C/C(Cl)=C/c2ccccc2)n[nH]1,-8.5%,1.58µM*,56.2µM*,-17.5%,u
CCOC(=O)NN1C(=O)c2ccccc2NC1c1ccccn1 (stereo not given),15.5%,18.2%[59 µM],-11.6%,29.1%,-10.5%
COc1ccc(N2CCN(S(=O)(=O)CCNC(=O)COc3ccccc3C)CC2)cc1,-14.5%,44.7µM*,-33.1%,8.0%,u
CCOC(=O)N1CCC(NCCNC(=O)c2ccc(F)c(F)c2)CC1,-6.8%,3.1%[0.501 µM],-0.7%,34.2%,-0.5%
COc1ccc(CCNC(=O)CSC2=Nc3ccccc3C3=NC(C(C)C)C(=O)N23)cc1OC (stereo not given),-4.5%,-50.2%,-4.8%,38.4%,-2.1%
N=c1oc2ccc3ccccc3c2cc1C(N)=S,5.3%,20µM*,-26.4%,-7.8%,-32.3%
COc1ccccc1C(=O)Nc1nnc(S(=O)(=O)N2CCCCC2)s1,18.8%,19.5%,-3.4%,75.6%,-18.7%
OCCN1CCN(CC/C=C2/c3ccccc3Sc3ccc(Cl)cc32)CC1,8.6%,15.8µM*,u,-12.3%,u
Cc1ccc(C(=O)N2CCN(c3ccc(N4CCOCC4)nn3)CC2)cc1,-1.7%,24.4%[2.33 µM],-18.2%,19.7%,8.8%
Cc1ccc(-c2c(C3C4C=CCC(C)C4C(=O)N3Cc3ccccc3)ccc3ccccc23)cc1 (stereo not given),x,x,-24.8%,34.5%,x
Nc1c(C(=O)NCc2ccc(Cl)cc2)sc2nc3c(c(C(F)(F)F)c12)CCC3,0.9%,44.7µM*,20.9%,72.2%,4.0%
COc1ccccc1OCC(=O)Nc1ccc(N2CCCCC2)cc1,59.7%,22.4µM*,u,-6.1%,u
CCOC(=O)c1csc(-c2ccc(OC)c(OC)c2)n1,0.1%,-3.0%,-4.2%,33.9%,5.4%
O=C(Nc1ccccc1)Nc1ccccn1,0.1%,-4.2%[59 µM],-10.9%,32.9%,-1.9%
COC(=O)c1c(NC(=O)C2CCCCC2C(=O)O)sc2c1CCCCC2 (stereo not given),-1.1%,31.6µM*,-15.9%,-11.1%,-30.4%
O=C(O)CSc1c2c(nc3cc(C(=O)Nc4ccc(F)c(Cl)c4)ccc13)CCC2,-10.2%,-32.8%[59 µM],u,-1.5%,79.4µM*
Cc1cc(C)nc(SCC(=O)NC2CCCC2)n1,-2.0%,2.7%,1.0%,14.8%,-1.8%
SMILES,GLS inh,G9a inh,JMJD2A Tudor,HP1b chromo inh,BAZ2B block
CCCC1CCC(=NNS(=O)(=O)c2ccc(C)c([N+](=O)[O-])c2)CC1 (stereo not given),-5.3%,7.08µM*,-33.0%[57.1 µM],22.9%,-5.8%
c1ccc(-c2nnc(SCc3nc4ccccc4[nH]3)n2Cc2ccco2)nc1,-3.9%,50.1µM*,u,14.5%,u
Cc1cc(C)n(CCC(=O)N2CCc3ccccc32)n1,-18.1%,12.5%,-19.4%,7.0%[57 µM],-15.6%
Cc1ccc(-n2c(-c3ccco3)n[nH]c2=S)cc1,-9.8%,x,22.4µM*,-17.1%,-12.5%
O=C(COc1ccccc1)N1N=C(c2cccnc2)CC1(O)C(F)(F)F (stereo not given),8.4%,50.1µM*,-11.4%,23.1%,-17.0%
O=c1[nH]c2c(c(=O)[nH]1)OCN(Cc1ccccc1)C2,13.7%,x,-15.3%,36.5%,x
CCN1C(=O)CC(Sc2ccccc2C(=O)O)C1=O (stereo not given),3.7%,u,-13.2%,17.1%,u
O=C(NNC(=S)Nc1ccc(Br)cc1)c1cccnc1,33.6%,10µM*,-16.1%,10.1%,-0.9%
CCOC(=O)c1sc(N(Cc2ccccc2)C(=O)CCl)nc1C,-4.6%,39.8µM*,11.7%,85.3%,-29.8%
Clc1ccccc1Nc1nc(-c2cccnc2)cs1,0.0%,-12.5%[12.7 µM],-25.0%,-15.7%,56.2µM*
COc1ccc(O)c(C2NC(CC(C)C)(C(=O)O)C3C(=O)N(Cc4ccccc4)C(=O)C23)c1 (stereo not given),20.0%,-26.7%[59 µM],-27.7%,21.2%,8.5%
CCN(CC)CCN1C(=O)C(O)=C(C(=O)c2cccs2)C1c1ccccn1 (stereo not given),11.2%,31.6µM*,u,21.1%,50.1µM*
Cc1cc(C(=O)OCC(=O)N2CCc3ccccc32)c(C)o1,-0.9%,20.0%[59 µM],10.6%,18.1%,9.8%
O=c1cnnc(Nc2ccc(Cl)c(C(F)(F)F)c2)[nH]1,9.6%,-21.9%,-7.6%,9.4%,7.0%
COC(=O)CSc1nnc(NC(=O)C2CC(=O)N(c3ccc(F)cc3)C2)s1 (stereo not given),0.3%,39.8µM*,-28.5%,19.7%,1.4%
CCCCNc1c(-c2cccc(SC3CCCCC3)c2)nc2ccc(Cl)cn12,5.6%,u,7.6%,80.3%,-14.1%
CCOc1cccc(N2C(=O)CC(NCc3ccc(S(N)(=O)=O)cc3)C2=O)c1 (stereo not given),2.7%,50.1µM*,7.4%,52.6%,-6.4%
CCCc1nc2ccccc2n1CCOC,-5.1%,26.7%[59 µM],-7.1%[57.1 µM],24.5%,-1.4%
CCN(CC)c1ccc(/C=N/NC(=O)CNC(=O)C2COc3ccccc3O2)c(O)c1 (stereo not given),u,17.8µM*,50.1µM*,-14.9%,-32.4%
O=C(COC(=O)c1ccccc1-c1nc2ccccc2s1)NC1CCS(=O)(=O)C1 (stereo not given),4.4%,-6.3%[59 µM],-16.6%,24.8%,3.0%
COC(=O)c1ccc(C2/C(=C(/O)c3ccc4c(c3)CC(C)O4)C(=O)C(=O)N2CCN2CCOCC2)cc1 (stereo not given),0.4%,50.1µM*,u,45.7%,-16.9%[57.1 µM]
O=C(NC(=S)Nc1ccc(-c2ccccc2)cc1)c1ccccc1,1.6%,x,-34.5%,-13.6%[57 µM],x
